Reference: PubChem BioAssay AID651871 (Sanford-Burnham Center for Chemical Genomics, 2012)

Tested on: HL-1
Test: cardiomyocyte survival under oxidative or metabolic stress – cell-based, panel, H9c2 and HL-1, ATP luminescence, set 2, SAR follow-up (AID 651871);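 also: cells exposed to stressor for 2 h before ATP readout; reference of the scale not given here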
Conditions: H9c2/HL-1 cardiomyocytes, 2-deoxyglucose stress, with 2-deoxyglucose, run 4, at 19.8 µM (top of the series)

Structure (SMILES): COc1ccc2c(c1OC)C(=O)N1c3ccccc3C(=O)N(Cc3cccc(Cl)c3Cl)C21 (stereo unspecified)
- activity (protection/inhibition): 48.1%
